Measured values reported in PubChem BioAssay (NCI).
This is part of a sample that, as a whole, favours compounds with a hit. Of some 79,000 tested, about 15% had one in any assay. Activity calls are given as the source filed them. Rule as the data show it: active = growth inhibition above about 70%; inactive = the rest.

Columns and labels:
[1] = NCI Yeast Anticancer Drug Screen. Data for the rad52 strain (AID 147);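 also: 0% = growth of vehicle-treated control cultures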; conditions: S. cerevisiae rad52 mutant growth inhibition, active compounds read high
Method in brief: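 Growth of repair-deficient yeast cells was compared between compound-treated and vehicle-treated cultures to give percent inhibition.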

[2] = NCI Yeast Anticancer Drug Screen. Data for the wt1 strain (AID 149);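 also: 0% = growth of vehicle-treated wt1 cultures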; conditions: S. cerevisiae wt1 strain (SPY 50644) growth inhibition, active compounds read high
Method in brief: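 Compounds are added to wt1 yeast cultures. Growth is then measured. Inhibition is expressed relative to vehicle-treated controls.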

[3] = NCI Yeast Anticancer Drug Screen. Data for the rad50EPP+ strain (AID 151);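 also: 0% = growth of vehicle-treated control cultures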; conditions: S. cerevisiae rad50 mutant strain, active compounds read high
Method in brief: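 Measured: growth inhibition of rad50EPP+ yeast. Reference: vehicle-treated controls. Screen uses strains with defined genetic alterations in DNA damage repair or cell cycle control.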

[4] = NCI Yeast Anticancer Drug Screen. Data for the mgt1 strain (AID 153); conditions: S. cerevisiae mgt1 mutant growth inhibition, active compounds read high
Method in brief: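 Compounds were applied to mgt1 mutant yeast, and growth was then compared against vehicle-treated control cultures to give percent inhibition.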

[5] = NCI Yeast Anticancer Drug Screen. Data for the rad50 strain (AID 155);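 also: 0% = growth of vehicle-only cultures of the same strain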; conditions: S. cerevisiae rad50 strain growth inhibition, active compounds read high
Method in brief: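 Inhibition values express reduced yeast growth in compound-treated cultures relative to vehicle-treated controls.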

[6] = NCI Yeast Anticancer Drug Screen. Data for the mec2-1 strain (AID 157); conditions: S. cerevisiae mec2-1 strain, active compounds read high
Method in brief: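 Compounds were applied to mec2-1 yeast cells. Their growth was then compared with that of vehicle-treated cultures to give growth inhibition.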

[7] = NCI Yeast Anticancer Drug Screen. Data for the rad14 strain (AID 159);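 also: 0% = growth of vehicle-treated control cultures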; conditions: S. cerevisiae rad14 strain growth inhibition, active compounds read high
Method in brief: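 A mutant yeast strain defective in DNA damage repair is treated with compound; inhibition of its growth is scored against untreated, vehicle-exposed cultures.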

[8] = NCI Yeast Anticancer Drug Screen. Data for the sgs1 mgt1 strain (AID 161);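 also: 0% = growth of cultures given vehicle only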; conditions: S. cerevisiae sgs1 mgt1 strain, active compounds read high
Method in brief: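 Growth of a repair-deficient yeast mutant was monitored after compound treatment and expressed as inhibition relative to vehicle-treated cultures.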

[9] = NCI Yeast Anticancer Drug Screen. Data for the CLN2oe strain (AID 163);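 also: 0% = growth of vehicle-only control cultures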; conditions: S. cerevisiae CLN2oe strain, active compounds read high
Method in brief: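 Cells of an engineered yeast line with disturbed cell-cycle regulation are treated with compound. Inhibition of growth is then calculated relative to the vehicle-treated reference.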

[10] = NCI Yeast Anticancer Drug Screen. Data for the cln2 rad14 strain (AID 165);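 also: 0% = growth equal to vehicle treated cultures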; conditions: S. cerevisiae cln2 rad14 strain, active compounds read high
Method in brief: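 Strain: cln2 rad14 yeast, altered in cell cycle control and DNA damage repair. Read-out: growth inhibition vs vehicle.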

[11] = NCI Yeast Anticancer Drug Screen. Data for the bub3 strain (AID 167); conditions: S. cerevisiae bub3 mutant strain, active compounds read high
Method in brief: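 Steps: expose the mutant yeast strain to compound; grow alongside vehicle-treated cultures; measure growth; express inhibition against the vehicle cultures.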

[12] = NCI Yeast Anticancer Drug Screen. Data for the wt2 strain (AID 169);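 also: 0% = growth of vehicle-treated yeast cultures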; conditions: S. cerevisiae wt2 strain growth inhibition, active compounds read high
Method in brief: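 Growth of compound-treated yeast is measured and expressed as inhibition relative to vehicle-only controls.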

[13] = NCI Yeast Anticancer Drug Screen. Data for the mlh1 strain (AID 171);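 also: 0% = growth of vehicle-treated control cultures of the same strain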; conditions: S. cerevisiae mlh1 strain growth inhibition, active compounds read high
Method in brief: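 Test agents were incubated with yeast bearing a defined DNA damage repair or cell cycle control alteration; values are growth inhibition normalised to vehicle-treated cultures.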

[14] = NCI Yeast Anticancer Drug Screen. Data for the sgs1 strain (AID 173);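 also: 0% = growth of vehicle-only control cultures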; conditions: S. cerevisiae sgs1 mutant, active compounds read high
Method in brief: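 Strain with an altered DNA repair or cell cycle pathway exposed to compound. Growth then measured. Value = inhibition versus vehicle control.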

[15] = NCI Yeast Anticancer Drug Screen. Data for the mlh1 rad18 strain (AID 175); conditions: S. cerevisiae mlh1 rad18 strain growth inhibition, active compounds read high
Method in brief: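 A repair-deficient yeast strain is exposed to test compound, and growth is scored relative to vehicle-treated controls.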

[16] = NCI Yeast Anticancer Drug Screen. Data for the rad18 strain (AID 177); conditions: S. cerevisiae rad18 mutant growth inhibition, active compounds read high
Method in brief: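 DNA-repair-defective yeast; compound treatment; growth inhibition scored against vehicle.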

[17] = at 5.0 µM (retest, dose inferred, filed as 0.5)
[18] = at 50.0 µM (retest, dose inferred, filed as 5.0)

Measured: growth inhibition

COC(=O)C(Cc1c[nH]c2ccccc12)N1CN(C)c2ccccc2C1=O (stereo not drawn)
active: [1]; at 100.0 µM 99% | [4]; at 100.0 µM 99% | [5]; at 100.0 µM 99% | [6]; at 100.0 µM 99% | [7]; at 100.0 µM 99% | [8]; at 50.0 µM 97.8% | [9]; at 100.0 µM 99% | [10]; at 50.0 µM 70.5% | [11]; at 100.0 µM 99% | [12]; at 100.0 µM 99% | [13]; at 100.0 µM 99% | [14]; at 100.0 µM 99% | [15]; [18] 75% | [15]; at 50.0 µM 95.8% | [16]; at 100.0 µM 99%
inactive: [1]; at 1.2 µM 7% | [1]; at 3.7 µM 2% | [1]; at 11.0 µM 0% | [1]; at 33.0 µM 3% | [2]; at 1.2 µM 7% | [2]; at 3.7 µM -3% | [2]; at 11.0 µM -4% | [2]; at 33.0 µM -4% | [2]; at 100.0 µM 60% | [3]; at 1.2 µM 9% | [3]; at 3.7 µM 0% | [3]; at 11.0 µM -3% | [3]; at 33.0 µM 1% | [3]; at 100.0 µM 16% | [4]; at 1.2 µM 49% | [4]; at 3.7 µM -1% | [4]; at 11.0 µM -1% | [4]; at 33.0 µM 5% | [5]; at 1.2 µM 7% | [5]; at 3.7 µM 2% | [5]; [17] 11% | [5]; at 11.0 µM 6% | [5]; at 33.0 µM 2% | [5]; [18] 37% | [5]; at 50.0 µM 57.9% | [6]; at 1.2 µM 5% | [6]; at 3.7 µM -1% | [6]; [17] -17% | [6]; at 11.0 µM -2% | [6]; at 33.0 µM 5% | [6]; [18] 11% | [6]; at 50.0 µM 50.5% | [7]; at 1.2 µM 6% | [7]; at 3.7 µM -9% | [7]; at 11.0 µM -5% | [7]; at 33.0 µM -13% | [8]; [17] -2% | [8]; [18] 60% | [9]; at 1.2 µM 4% | [9]; at 3.7 µM 1% | [9]; at 11.0 µM 3% | [9]; at 33.0 µM 7% | [10]; [17] -4% | [10]; [18] 54% | [11]; at 1.2 µM -6% | [11]; at 3.7 µM -1% | [11]; [17] 13% | [11]; at 11.0 µM 11% | [11]; at 33.0 µM 0% | [11]; [18] 44% | [11]; at 50.0 µM 40.4% | [12]; at 1.2 µM 8% | [12]; at 3.7 µM -2% | [12]; at 11.0 µM -4% | [12]; at 33.0 µM 0% | [13]; at 1.2 µM 2% | [13]; at 3.7 µM 0% | [13]; at 11.0 µM 0% | [13]; at 33.0 µM 6% | [14]; at 1.2 µM 3% | [14]; at 3.7 µM 2% | [14]; at 11.0 µM 1% | [14]; at 33.0 µM 8% | [15]; [17] -9% | [16]; at 1.2 µM -8% | [16]; at 3.7 µM -3% | [16]; at 11.0 µM 3% | [16]; at 33.0 µM 18%
